INS promoter inh = TRM-6 insulin promoter activity inhibition. TRM-6 cells (human fetal islet line), insulin promoter-eGFP reporter, imaging; reporter expression induced with tamoxifen. inhibition, % at 2 µM. 0.9% of 130,000 active;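 active = inhibition above the mean plus 3 SD, with well images judged a real hit on visual review, cut at about 60% in these data, passing the limit was not always enough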
EP2 mod = modulators of human EP2 prostaglandin E2 receptor | 0.83% of 260,000 active | induction, % at 25 µM | P43116 | AID 940 | EP2-expressing cells, cAMP HTRF FRET, PGE2 co-stimulation;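 active = compounds whose cAMP rise, as percent of the full-agonist control response, exceeds 60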;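 also: rat C6 glioma line stably carrying human EP2 under a CMV promoter; the protocol text gives 20 µM as final concentration; 100% = response of wells given 1 µM PGE2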
EP2 antag = blocks the human prostaglandin E2 receptor EP2 | P43116 | C6 glioma cells expressing human EP2, cAMP TR-FRET; cells stimulated with saturating PGE2 | inhibition, % at 25 µM | 0.52% of 260,000 active | AID 1422;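 active = percent inhibition above 40 after rounding to a whole number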;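 also: rat C6 glioma host cells with rolipram phosphodiesterase inhibitor present; the protocol text gives 20 µM as final concentration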
S1P4 antag = antagonists of human S1P4 receptor; inhibition, % at 4.98 µM; S1P4-expressing cells, antagonist mode, reporter read-out; O95977; 0.26% of 220,000 active; AID 1510; in the data active = inhibition above about 29%;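 also: 0% = wells stimulated with agonist and 100% = vehicle wells without agonist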
S1P3 antag = S1P3 (human) receptor antagonism | CHO S1P3 NFAT-BLA reporter, FRET fluorescence, antagonist mode | inhibition, % at 4.98 µM | 0.27% of 170,000 active | AID 485;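 active = inhibition above the plate cutoff, the mean inhibition of test wells on that plate plus 3 SD, cut at about 28% in these data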;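 also: cells challenged with S1P at its EC80 of 0.8 µM; blue over green emission ratio from cleaved BLA substrate after 4 h stimulation; 0% = S1P-stimulated wells and 100% = unstimulated DMSO-only wells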
Target sequence (Q99500 whole entry, looked up): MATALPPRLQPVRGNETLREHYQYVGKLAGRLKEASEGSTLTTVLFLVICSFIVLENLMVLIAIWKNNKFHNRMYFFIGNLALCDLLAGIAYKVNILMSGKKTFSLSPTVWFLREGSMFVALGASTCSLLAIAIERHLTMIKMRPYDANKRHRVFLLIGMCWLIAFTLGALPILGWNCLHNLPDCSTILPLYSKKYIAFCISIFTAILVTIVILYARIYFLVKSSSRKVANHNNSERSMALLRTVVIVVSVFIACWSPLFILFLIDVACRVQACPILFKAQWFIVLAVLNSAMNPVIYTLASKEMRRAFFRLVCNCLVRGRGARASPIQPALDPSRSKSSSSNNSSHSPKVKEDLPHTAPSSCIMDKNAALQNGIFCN
S1P4 ag = activates the human S1P4 receptor; S1P4-expressing cell line, agonist reporter assay; 0.35% of 220,000 active; activation, % at 4.98 µM; O95977; in the data active = activation above about 11%;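 also: 0% = DMSO vehicle and 100% = reference agonist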
* marks the source's active call; other numbers are inactive results; x = no result given; ! = a repeat was not active. An excerpt weighted towards active compounds, which were near 2.4% of everything screened.

SMILES | INS promoter inh | EP2 mod | EP2 antag | S1P4 antag | S1P3 antag | S1P4 ag
CC(C)n1c2ccccc2c2cc([N+](=O)[O-])ccc21 | 17 | 65* | 8 | -14 | 0 | -1
CCc1nn(CC(=O)N(CC)CC)c(=O)c2cc3occc3n12 | x | 18 | x | x | x | x
N[C@@H](CCC(=O)N[C@H](CSN=O)C(=O)NCC(=O)O)C(=O)O | x | 10 | 17 | x | x | x
C#CCCN1CCN(Cc2cn(CC(=O)NC3CCCC3)c3ccccc23)CC1 | x | -36 | 7 | x | x | x
Cc1nc2cc(-c3ccc(Cl)cc3)nn2c(C)c1CCC(=O)NC(C)c1ccc2c(c1)OCCO2 (stereo unspecified) | 5 | -33 | 10 | -16 | -3 | 4
Cn1c(=O)c2[nH]c(-c3ccccc3Cl)c(O)c2n(C)c1=O | 64* | 4 | 6 | -10 | -15 | 0
Cc1cccc(Nc2nc(NCc3ccco3)c3ccccc3n2)c1 | -21 | -91 | 35 | -16 | 7 | 0
CCOC(=O)Cn1ncc2c3sc(C)cc3n(Cc3cccc(OC)c3)c2c1=O | x | 49 | x | x | x | x
CCc1ccc2[nH]c(=O)c(C(c3nnnn3Cc3ccccc3)N3CCC(C)CC3)cc2c1 (stereo unspecified) | x | 55 | 12 | x | x | x
COc1cc2[nH]c(=O)c(C(=O)NCCN3CCNCC3)c(O)c2cc1OC | x | 20 | 9 | x | x | x
CN1CCN(C(=O)CN(c2ccc(F)cc2)S(=O)(=O)c2ccc3c(c2)OCCO3)CC1 | x | 5 | 5 | x | x | x
COc1cccc2c1C(=N)c1c(O)c3c(c(O)c1C2=O)C[C@](O)(C(C)=O)C[C@@H]3O[C@@H]1C[C@H](N)[C@@H](O)[C@H](C)O1 | x | -116 | 128* | x | x | x
Cc1ccc(N(C(=O)c2csnn2)C(C(=O)NC2CCCCC2)c2ccc(C)o2)cc1 (stereo unspecified) | x | 38 | 10 | x | x | x
COc1ccc(C(O)CN2CCC3(CC2)CC(O)c2ccc4ccccc4c2O3)cc1 (stereo unspecified) | x | -93 | 9 | x | x | x
N#C/C(=C\NC(=S)c1ccncc1)c1nc2ccccc2s1 | x | 0 | 53* | x | x | x
CN1CCN(c2ccc3nc(-c4ccc5nc(-c6ccc(O)cc6)[nH]c5c4)[nH]c3c2)CC1 | x | 28 | 49* | x | x | x
COc1ccc(C)cc1NC(=O)C1CCN(c2nccc(C)n2)CC1 | x | 6 | 4 | x | x | x
COc1ccc(OCC(=O)Nc2nc3cc(Cl)c(OC)cc3s2)cc1 | x | -15 | 4 | x | x | x
Clc1ccc(N=c2ssnc2Cl)cc1 | 62 | -68 | 110* | -31 | x | -3
Cc1ccccc1C1(O)CCN(CC(O)c2ccc3c(c2)OCCO3)CC1 (stereo unspecified) | x | -5 | 2 | x | x | x
COC(=O)c1sc2nc3c(c(-c4cccs4)c2c1N)CCCC3 | 14 | 64* | 10 | 9 | 0 | 1
O=C(Nc1ccc(Cl)cc1)N1CC=CCC1 | 63* | -35 | 7 | -2 | -21 | 1
O=c1[nH]ncc2c3ccccc3n(Cc3ccc(F)cc3)c12 | 0 | 28 | 13 | 4 | 7 | 1
CCc1cc2cc3c(cc2nc1SCC(=O)Nc1ccc(OC)cc1)OCO3 | x | 8 | 20 | x | x | x
C(=C\c1ccccc1)/CN1CCN(C(c2ccccc2)c2ccccc2)CC1 | -10 | 25 | 16 | 2 | -2 | 0
SMILES | INS promoter inh | EP2 mod | EP2 antag | S1P4 antag | S1P3 antag | S1P4 ag
O=C(c1cnn2c(C(F)(F)F)cc(-c3ccc(Br)cc3)nc12)N1CCOCC1 | 36 | -41 | 8 | -8 | -10 | -1
CC1CN(S(=O)(=O)c2ccc(C(=O)Nc3nnc(-c4ccc5c(c4)CCCC5)o3)cc2)CC(C)O1 (stereo unspecified) | x | -13 | 10 | -17 | 84* | -1
COc1ccc(C2C3=C(N=C4SCC(=O)N42)c2ccccc2CC3)cc1 (stereo unspecified) | 71* | 25 | 22 | -21 | 6 | -3
Cc1ccc(NC(=S)Nc2cccc(-c3n[nH]c(=S)o3)c2)cc1 | x | -24 | 42* | 3 | 2 | 1
O=C1/C(=C/c2ccncc2)SC(=S)N1Cc1ccccc1 | x | -22 | 44* | 17 | 9 | 0
CCNc1nc(N)nc(-c2cc(Cl)ccc2O)n1 | 62* | -33 | 8 | 2 | -12 | 1
Cc1cccc(/C=N/NC(=O)NC2CCCCC2)c1 | -22 | 63* | 6 | -14 | -21 | 1
CCN(CC)S(=O)(=O)c1cccc(NC(=O)c2ccccc2Br)c1 | 77* | -41 | 8 | 5 | -17 | -1
Cc1cccc(NC(=O)Cn2cnc3sc4c(c3c2=O)CCC(C)C4)c1C (stereo unspecified) | x | -5 | 5 | x | x | x
Cc1cc(C)c2nc(-c3ccccn3)cc(C(=O)Nc3cc(C)on3)c2c1 | 5 | 30 | 11 | -1 | 54* | 2
O=C(Nc1ccc(Cl)cc1)c1sccc1-n1cccc1 | -56 | 63* | -1 | -7 | 14 | 1
CCN(CC)S(=O)(=O)c1ccc(OC)c(NC(=O)COc2ccc3c(C)cc(=O)oc3c2)c1 | x | 10 | 67* | -29 | -22 | 0
CCCn1c(SCC(=O)Nc2ccccc2N2CCCCC2)nc2c1c(=O)n(C)c(=O)n2C | x | 78*! | 22 | 8 | -3 | 1
Nc1cc(Cl)ccc1Oc1ccccc1 | 45 | 39 | 6 | 8 | -38 | 1
COc1cc(C2c3c(oc4ccc(C)cc4c3=O)C(=O)N2c2cc(C)ccn2)cc(OC)c1OC (stereo unspecified) | x | x | x | x | 99* | x
O=C(NC1CCCCC1)C(c1ccco1)N(Cc1cccs1)C(=O)Cn1nnc2ccccc21 (stereo unspecified) | x | 61* | 10 | 0 | 31 | 1
COCCCn1c(=S)[nH]c2sc3c(c2c1=O)CCCS3 | x | -2 | 45* | -8 | 0 | 0
CCOc1ccc(C2C(C(=O)c3ccco3)=C(O)C(=O)N2CCCn2ccnc2)cc1 (stereo unspecified) | -42 | 14 | 5 | -6 | -3 | 0
CCN1CCCC1CN(Cc1cc2c(C)cc(C)cc2[nH]c1=O)C(=O)Nc1ccccc1F (stereo unspecified) | x | 12 | 6 | x | x | x
Cc1nn(C(C)C)c(C)c1CN(CCCn1ccnc1)Cc1cccc(F)c1 | x | -8 | 6 | x | x | x
CCc1ccc2[nH]c(=O)c(CN(CC3CCCO3)C(=S)NCc3ccccc3)cc2c1 (stereo unspecified) | x | 66* | 12 | x | x | x
CCOc1ccc2[nH]c(=O)c(CN(Cc3cccnc3)C(=O)c3ccccc3Cl)cc2c1 | x | -16 | 72* | x | x | x
CCOc1ccc2[nH]c3c(N4CCN(c5ccccn5)CC4)ncnc3c2c1 | 88* | -36 | 8 | -11 | 22 | 0
CCN(CC)CCCOC(=O)C(c1ccccc1)c1ccccc1 | x | -30 | 12 | -2 | -5 | 0
CC1CCCCN1c1nc2c(c(=O)[nH]1)CCN(Cc1ccccc1O)C2 (stereo unspecified) | x | -32 | x | x | x | x
COc1cccc(CN[C@@H]2CCC(=O)N[C@H]2c2cc(F)cc(F)c2)c1OC | x | -48 | 12 | x | x | x
O=C(O)CSc1nc2ccccc2c2c1CCCC2 | x | 88* | 9 | x | x | x
O=C(CN1C(=O)c2cccc3cccc1c23)Nc1ccccc1C(=O)NC1CCCCC1 | x | 76* | 10 | x | x | x
COc1nccnc1NS(=O)(=O)c1ccc(NC(=S)NC(=O)/C=C/c2ccc(F)cc2)cc1 | 25 | -64 | 66* | -10 | -7 | 1

Source: PubChem (several laboratories)
